Relative growth data for 18 molecules are collected here from the supplement of paper PMC9446081.

The campaign covered roughly 39,000 compounds. About 220 (0.56%) showed activity. Shown is part of a subset that was picked to be rich in actives. Unmarked numbers belong to inactive results.
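Note: Wild-type cells incubated without shaking, value is the mean of two biological replicates.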

The test system of this assay is Escherichia coli K-12 BW25113. The assay can be described thus: relative growth (OD600 normalised to plate interquartile mean) (fraction); higher = less growth inhibition, active = 0.2 or less. The note with it: 50 µM; LB; incubation time: overnight (16-24 h).
Consider `Cc1noc(C)c1NC(=O)N(C)C[C@H]1OCCCC[C@H](C)Oc2ccc(NC(=O)c3ccccc3)cc2C(=O)N([C@@H](C)CO)C[C@H]1C`, for which the relative growth was 0.98.

Consider `C[C@@H]1CCCCO[C@@H](CN(C)C(=O)Nc2ccc3c(c2)OCO3)[C@@H](C)CN([C@@H](C)CO)C(=O)c2cc(NS(=O)(=O)c3ccccc3)ccc2O1`, for which the relative growth was 1.01.

As to `CC1(C)SC2C(NC(=O)COc3ccccc3)C(=O)N2C1C(=O)[O-].[K+]` (stereo not drawn), the relative growth was 0.598.

As for `C[C@@H]1CN([C@H](C)CO)C(=O)Cc2cc(NC(=O)C3CCCCC3)ccc2O[C@H]1CN(C)Cc1ccc(C(=O)Nc2ccccc2N)cc1`, the relative growth is 0.979.

As for `CNC1C(OC2C(OC3C(O)C(O)C(NC(=N)N)C(O)C3NC(=N)N)OC(C)C2(O)CO)OC(CO)C(O)C1O.O=S(=O)(O)O` (stereo not drawn), the relative growth is 0.0643 (active).

On to `C[C@@H]1CN([C@H](C)CO)C(=O)c2cc(NC(=O)NC3CCCCC3)ccc2O[C@@H](C)CCCCO[C@@H]1CN(C)Cc1ccncc1`, for which the relative growth was 0.996.

As for `NC[C@H]1O[C@H](O[C@H]2[C@H](O)[C@@H](O[C@H]3O[C@H](CO)[C@@H](O)[C@H](N)[C@H]3O)[C@H](N)C[C@@H]2N)[C@H](N)[C@@H](O)[C@@H]1O`, the relative growth is 0.0328 (active).

On to `CCCN(C)C[C@@H]1OCCCC[C@@H](C)Oc2ccc(NC(=O)Nc3ccc4c(c3)OCO4)cc2C(=O)N([C@H](C)CO)C[C@H]1C`, for which the relative growth was 1.03.

`Cc1ccc(S(=O)(=O)Nc2ccc3c(c2)C(=O)N([C@H](C)CO)C[C@@H](C)[C@@H](CN(C)C(=O)c2ccccc2)OCCCC[C@H](C)O3)cc1`: the relative growth was 1.01.

For `CCCNC(=O)N1C[C@H](C)[C@H](OC)CN(C)C(=O)c2ccc(NS(=O)(=O)CC(F)(F)F)cc2OC[C@H]1C`, the relative growth is 0.974.

`Cc1cn([C@H]2C[C@@H](NC(=O)C(C)(C)C)[C@@H](CO)O2)c(=O)[nH]c1=O`: the relative growth was 1.02.

`CCC(=O)Nc1ccc2c(c1)C(=O)N(C)C[C@H](OC)[C@H](C)CN(C(=O)CN1CCOCC1)[C@H](C)CO2`: the relative growth was 0.974.

Turning to `C[C@@H]1CN([C@H](C)CO)C(=O)c2cccc(NC(=O)C3CC3)c2O[C@@H]1CN(C)S(=O)(=O)c1ccccc1`, the relative growth is 1.01.

With `C=C1C(=O)O[C@@H]2/C=C(\CO[C@@H]3O[C@H](CO)[C@@H](O)[C@H](O)[C@H]3O)CC/C=C3\C[C@H](OC3=O)[C@@H]12`, the relative growth is 0.997.

For the molecule `O=C(NCC[C@@H]1CC[C@H](NS(=O)(=O)c2cccc(F)c2)[C@@H](CO)O1)C1CC1`, the relative growth is 0.987.

Consider `C=C(CC[C@@H](C)[C@H]1CC[C@@]2(C)C3=C(C[C@H](O)[C@]12C)[C@@]1(C)CC[C@@H](OC(=O)CC(=O)O)C(C)(C)[C@@H]1CC3)[C@@H](C)C(=O)O`, for which the relative growth was 0.89.

In the case of `O=C(C[C@H]1C[C@H]2c3cc(NS(=O)(=O)c4ccc(F)cc4)ccc3O[C@H]2[C@H](CO)O1)NC1CCCC1`, the relative growth was 0.974.

As for `NCC[C@H]1CC[C@H](NC(=O)NC2CCCCC2)[C@H](CO)O1`, the relative growth was 0.986.
